Assay results from PubChem BioAssay (Tox21).
Inconclusive results are not listed. Values without a mark were called inactive. Activity calls are given as the source filed them. The call rests on the fitted dose curve.

assay: cAMP Responsive Elements (CRE) small molecule agonists, cell-based qHTS assay (AID 1963590); conditions: CRE-bla HEK293T, beta-lactamase FRET ratio, 3 h; series mostly up to 92.4 µM; activation: at the top concentration
Procedure, shortened: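 CRE-bla HEK 293T cells in DMEM with 10% dialyzed FBS, NEAA, pyruvate and 25 mM HEPES were plated 18 h at 37 C/5% CO2, then exposed to compounds in DMSO for 3 h before LiveBLAzer B/G FRET substrate addition.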
On the % scale 0 is the no-effect control and ±100 the full control effect; potency means the concentration at half of the fitted maximal effect.

SMILES | activation | Potency
CNCc1cc(F)ccc1Oc1ccc(Cl)c(Cl)c1 | 5.83% | –
CN(C)CCN(Cc1ccccc1)c1ccccn1 | -1.47% [at 42.5 µM] | –
O=S(=O)(Oc1ccc(Cl)cc1)c1ccccc1 | 5.16% | –
CCc1ncc(C)[nH]1 | 0.683% | –
Oc1ccc2c(c1)-c1ccccc1C2 | -1.29% | –
CSC(=O)c1cccc2nnsc12 | -1.2% | –
CCC[C@@H]1C[C@@H](C(=O)N[C@@H]([C@H]2O[C@H](SC)[C@H](O)[C@@H](O)[C@H]2O)[C@@H](C)O)N(C)C1 | -1.11% [at 42.5 µM] | –
CC(=O)/C=C/C=C1/C2CCC(C2)C1(C)C (centres undefined) | -1.25% [at 42.5 µM] | –
COc1cc(-c2ccc(=O)[nH]n2)ccc1OC(F)F | – | 13.3 µM (active)
CCCCCCCCCCCCN1CCCCCC1=O | 0.424% | –
COc1ccc(S(=O)(=O)Nc2nnc(CC(C)C)s2)cc1 | -0.594% [at 42.5 µM] | –
Cc1cc(NC(=O)C(=O)O)cc(C)c1Oc1ccc(O)c2c1CCC2 | 0.0761% | –
CCCNC(C)C(=O)Nc1c(C)csc1C(=O)OC (centres undefined) | -0.148% [at 42.5 µM] | –
OCCCS | -0.782% | –
OCCCCCO | 0.243% | –
CC(=O)OCC(=O)[C@@]1(O)[C@H](OC(C)=O)C[C@H]2[C@@H]3CCC4=CC(=O)C=C[C@]4(C)[C@@]3(F)[C@@H](O)C[C@@]21C | 0.462% [at 42.5 µM] | –
NS(=O)(=O)c1ccc(C(=O)O)cc1 | -0.455% [at 42.5 µM] | –
CC1=CC(C)C(C=O)C(C)C1 (centres undefined) | 0.481% | –
ClCCOCCOCCCl | 0.415% | –
CCc1c2c(nc3ccc(OC(=O)N4CCC(N5CCCCC5)CC4)cc13)-c1cc3c(c(=O)n1C2)COC(=O)[C@]3(O)CC | 5.36% [at 42.5 µM] | –
CC(COc1ccccc1)NN (centres undefined) | -1.9% [at 42.5 µM] | –
CCCCNC(=O)NCCCC | -0.918% | –
CCOc1ccccc1OCC1CNCCO1 (centres undefined) | -1.55% [at 42.5 µM] | –
Cc1coc2ccccc2c1=O | -0.681% [at 42.5 µM] | –
